In all, about 5,500 compounds went through this assay and about 2,000 (36%) were called active. About 18% were inconclusive and are not listed. Cut-off read from the data, not from the text of the source: active = normalized growth mostly below about 0.91 (no sharp cut-off); inconclusive = no clear call, values can overlap the other calls; inactive = mostly above about 0.92. This is one part of the list.
Assay: chemical genetic growth profiling, strain panel (AID 1159580);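 note: tested at 20 µM; growth read once vehicle control cultures reached saturation at 30 °C; 1 = growth at the plate median or of vehicle wells; lower values mean less growth of the strain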
Conditions: growth OD

Measured: normalized growth

CCC(=O)OC1[C@@H]2CC3=C4CC(=O)O[C@@H](c5ccoc5)[C@]4(C)CCC3[C@@](C)(C2=O)[C@@H](CC(=O)OC)C1(C)C (stereo partly specified)
inactive: S. cerevisiae deletion strains, locus YJR066W, strain TOR1, hits give low values 0.936 | S. cerevisiae deletion strains, locus YKL009W, strain mrt4, hits give low values 1 | S. cerevisiae deletion strains, locus YKL068W, hits give low values 1.01 | S. cerevisiae deletion strains, locus YKL085W, strain MDH1 (second series), hits give low values 1 | S. cerevisiae deletion strains, locus YKL085W, strain MDH1, hits give low values 1 | S. cerevisiae deletion strains, locus YKL160W, strain elf1, hits give low values 1.01 | S. cerevisiae deletion strains, locus YKL190W, strain CNB1, hits give low values 0.999 | S. cerevisiae deletion strains, locus YKR001C, strain vps1, hits give low values 1.02 | S. cerevisiae deletion strains, locus YKR026C, strain gcn3, hits give low values 0.991 | S. cerevisiae deletion strains, locus YKR091W, strain srl3, hits give low values 0.984 | S. cerevisiae deletion strains, locus YLL001W, strain dnm1, hits give low values 1 | S. cerevisiae deletion strains, locus YLL026W, hits give low values 0.988 | S. cerevisiae deletion strains, locus YLL041C, strain sdh2, hits give low values 0.992 | S. cerevisiae deletion strains, locus YLR027C, strain aat2, hits give low values 0.992 | S. cerevisiae deletion strains, locus YLR039C, strain RIC1, hits give low values 0.884 | S. cerevisiae deletion strains, locus YLR058C, strain SHM2, hits give low values 1 | S. cerevisiae deletion strains, locus YLR102C, strain apc9, hits give low values 1.02 | S. cerevisiae deletion strains, locus YLR113W, strain HOG1, hits give low values 1.01 | S. cerevisiae deletion strains, locus YLR221C, strain rsa3, hits give low values 0.985 | S. cerevisiae deletion strains, locus YLR258W, strain gsy2, hits give low values 1.01 | S. cerevisiae deletion strains, locus YLR262C, strain YPT6 (second series), hits give low values 0.908 | S. cerevisiae deletion strains, locus YLR262C, strain YPT6, hits give low values 0.782 | S. cerevisiae deletion strains, locus YLR268W, strain sec22, hits give low values 0.997 | S. cerevisiae deletion strains, locus YLR320W, strain mms22, hits give low values 0.976 | S. cerevisiae deletion strains, locus YLR342W, strain FKS1, hits give low values 0.981 | S. cerevisiae deletion strains, locus YLR357W, strain rsc2, hits give low values 1.03 | S. cerevisiae deletion strains, locus YLR370C, strain arc18, hits give low values 0.983 | S. cerevisiae deletion strains, locus YLR371W, strain rom2, hits give low values 1.01 | S. cerevisiae deletion strains, locus YLR384C, strain iki3, hits give low values 1 | S. cerevisiae deletion strains, locus YLR418C, strain cdc73, hits give low values 1.03 | S. cerevisiae deletion strains, locus YML016C, strain PPZ1, hits give low values 1 | S. cerevisiae deletion strains, locus YML032C, strain rad52, hits give low values 1.02 | S. cerevisiae deletion strains, locus YML120C, strain ndi1, hits give low values 0.999 | S. cerevisiae deletion strains, locus YML124C, strain tub3, hits give low values 1.01 | S. cerevisiae deletion strains, locus YMR058W, strain fet3, hits give low values 0.994 | S. cerevisiae deletion strains, locus YMR078C, strain ctf18, hits give low values 1.02 | S. cerevisiae deletion strains, locus YMR125W, strain sto1, hits give low values 0.996 | S. cerevisiae deletion strains, locus YMR129W, hits give low values 0.998 | S. cerevisiae deletion strains, locus YMR205C, strain PFK2, hits give low values 0.995 | S. cerevisiae deletion strains, locus YMR223W, strain ubp8, hits give low values 1.01 | S. cerevisiae deletion strains, locus YMR231W, strain pep5, hits give low values 0.955 | S. cerevisiae deletion strains, locus YMR307W, strain GAS1, hits give low values 0.842 | S. cerevisiae deletion strains, locus YNL067W, strain RPL9B, hits give low values 1.01 | S. cerevisiae deletion strains, locus YNL071W, strain lat1, hits give low values 0.993 | S. cerevisiae deletion strains, locus YNL153C, strain GIM3, hits give low values 1.02 | S. cerevisiae deletion strains, locus YNL183C, strain NPR1, hits give low values 0.946 | S. cerevisiae deletion strains, locus YNL209W, strain ssb2, hits give low values 1 | S. cerevisiae deletion strains, locus YNL233W, strain BNI4, hits give low values 0.954 | S. cerevisiae deletion strains, locus YNL248C, strain rpa49, hits give low values 0.992 | S. cerevisiae deletion strains, locus YNL250W, strain rad50, hits give low values 1.01 | S. cerevisiae deletion strains, locus YNL271C, strain bni1, hits give low values 1.01 | S. cerevisiae deletion strains, locus YNL298W, strain CLA4, hits give low values 1.03 | S. cerevisiae deletion strains, locus YNL307C, strain MCK1, hits give low values 1.01 | S. cerevisiae deletion strains, locus YNL322C, strain KRE1 (second series), hits give low values 0.996 | S. cerevisiae deletion strains, locus YNL322C, strain KRE1, hits give low values 0.992 | S. cerevisiae deletion strains, locus YNR049C, strain mso1, hits give low values 0.989 | S. cerevisiae deletion strains, locus YNR052C, strain pop2, hits give low values 1.03 | S. cerevisiae deletion strains, locus YOL012C, strain htz1 1.24 | S. cerevisiae deletion strains, locus YOL147C, strain pex11, hits give low values 1.02 | S. cerevisiae deletion strains, locus YOR001W, strain rrp6, hits give low values 0.994 | S. cerevisiae deletion strains, locus YOR061W, strain CKA2, hits give low values 0.996 | S. cerevisiae deletion strains, locus YOR069W, strain VPS5, hits give low values 1 | S. cerevisiae deletion strains, locus YOR070C, strain gyp1, hits give low values 0.988 | S. cerevisiae deletion strains, locus YOR080W, strain dia2, hits give low values 0.981 | S. cerevisiae deletion strains, locus YOR083W, strain WHI5, hits give low values 1.02 | S. cerevisiae deletion strains, locus YOR106W, strain vam3, hits give low values 1.03 | S. cerevisiae deletion strains, locus YOR136W, strain idh2, hits give low values 1.02 | S. cerevisiae deletion strains, locus YOR144C, strain elg1, hits give low values 1.01 | S. cerevisiae deletion strains, locus YOR184W, strain ser1, hits give low values 0.989 | S. cerevisiae deletion strains, locus YOR231W, strain MKK1, hits give low values 1.01 | S. cerevisiae deletion strains, locus YOR265W, strain rbl2, hits give low values 0.994 | S. cerevisiae deletion strains, locus YOR270C, strain vph1, hits give low values 0.858 | S. cerevisiae deletion strains, locus YOR290C, strain snf2, hits give low values 0.996 | S. cerevisiae deletion strains, locus YOR316C, strain cot1, hits give low values 1.01 | S. cerevisiae deletion strains, locus YPL051W, strain arl3, hits give low values 0.982 | S. cerevisiae deletion strains, locus YPL055C, strain LGE1, hits give low values 1.01 | S. cerevisiae deletion strains, locus YPL078C, strain atp4, hits give low values 1.02 | S. cerevisiae deletion strains, locus YPL106C, strain sse1, hits give low values 1.04 | S. cerevisiae deletion strains, locus YPL240C, strain hsp82, hits give low values 0.99 | S. cerevisiae deletion strains, locus YPL256C, strain CLN2, hits give low values 0.983 | S. cerevisiae deletion strains, locus YPR119W, strain clb2, hits give low values 1.01 | S. cerevisiae deletion strains, locus YPR141C, strain kar3, hits give low values 1.01 | S. cerevisiae deletion strains, locus YPR163C, strain tif3, hits give low values 1.01 | S. cerevisiae deletion strains, locus YPR167C, strain met16, hits give low values 0.998 | S. cerevisiae deletion strains, strain wtn01, hits give low values 1.07 | S. cerevisiae strains, strain wild type, hits give low values 0.976
